# Reference: paper PMC7862700, “An all-to-all approach to the identification of sequence-specific readers for epigenetic DNA modifications on cytosine”
# Tests used:
# Assay in all cases: DAPPL (digital affinity profiling via proximity ligation, sequencing); 10 mM Tris-HCl pH 7.5, 50 mM NaCl, 1 mM DTT, 4% glycerol, room temperature, 30 min; GST-TFs on glutathione beads, 16-mer random dsDNA library, 0.1% formaldehyde crosslink after washing; high values mean tight binding
# [1] = molecular target: T1, FLI1 (Homo sapiens, UniProt Q01543 1-452); details: protein: recombinant; tags: N-terminal GST; dsDNA, one strand shown
# T1 sequence: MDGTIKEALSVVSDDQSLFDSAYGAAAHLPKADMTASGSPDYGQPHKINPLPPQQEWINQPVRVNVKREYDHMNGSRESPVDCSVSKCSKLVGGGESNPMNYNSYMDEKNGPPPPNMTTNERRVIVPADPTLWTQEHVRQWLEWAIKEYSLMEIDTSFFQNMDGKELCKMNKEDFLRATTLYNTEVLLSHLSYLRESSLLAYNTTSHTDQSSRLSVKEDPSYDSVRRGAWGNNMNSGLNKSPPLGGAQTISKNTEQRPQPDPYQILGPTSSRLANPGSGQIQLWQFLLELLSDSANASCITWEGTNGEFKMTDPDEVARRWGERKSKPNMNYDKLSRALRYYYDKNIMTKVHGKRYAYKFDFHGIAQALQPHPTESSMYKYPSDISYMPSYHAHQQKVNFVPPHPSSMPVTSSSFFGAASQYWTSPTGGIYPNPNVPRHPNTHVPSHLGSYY
# In short: (§1)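 Human transcription factors fused to GST were expressed in yeast, captured on glutathione beads, given DNA barcodes and pooled with a GST-only negative control. Pools were incubated with 200 nmole of a 16-mer random double-stranded DNA library in Tris/NaCl/DTT/glycerol buffer at room temperature for 30 min. They were then washed, crosslinked with 0.1% formaldehyde, proximity-ligated (BsaI/T4 ligase, 1 h, 37 °C), PCR-amplified and sequenced on an Illumina NextSeq500. Binding signal is each 6-mer's read frequency for a factor divided by its frequency for the GST control.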
# [2] = molecular target: T2, ELK1 (Homo sapiens, UniProt P19419 1-428); details: protein: recombinant; tags: N-terminal GST; dsDNA, one strand shown
# T2 sequence: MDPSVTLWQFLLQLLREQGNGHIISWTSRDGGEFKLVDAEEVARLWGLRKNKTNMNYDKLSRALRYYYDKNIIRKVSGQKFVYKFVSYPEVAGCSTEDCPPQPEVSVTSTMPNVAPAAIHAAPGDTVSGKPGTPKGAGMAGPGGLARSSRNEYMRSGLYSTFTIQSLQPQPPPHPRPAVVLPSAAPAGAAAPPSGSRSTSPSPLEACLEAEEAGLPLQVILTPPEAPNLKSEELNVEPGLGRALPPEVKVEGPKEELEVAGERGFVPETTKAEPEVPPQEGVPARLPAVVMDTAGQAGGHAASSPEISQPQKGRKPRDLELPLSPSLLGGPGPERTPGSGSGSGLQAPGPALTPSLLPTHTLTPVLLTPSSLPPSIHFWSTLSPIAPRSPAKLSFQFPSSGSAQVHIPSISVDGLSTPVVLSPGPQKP
# In short: as §1
# [3] = molecular target: T3, GABPA (Homo sapiens, UniProt Q06546 1-454); details: protein: recombinant; tags: N-terminal GST; dsDNA, one strand shown
# T3 sequence: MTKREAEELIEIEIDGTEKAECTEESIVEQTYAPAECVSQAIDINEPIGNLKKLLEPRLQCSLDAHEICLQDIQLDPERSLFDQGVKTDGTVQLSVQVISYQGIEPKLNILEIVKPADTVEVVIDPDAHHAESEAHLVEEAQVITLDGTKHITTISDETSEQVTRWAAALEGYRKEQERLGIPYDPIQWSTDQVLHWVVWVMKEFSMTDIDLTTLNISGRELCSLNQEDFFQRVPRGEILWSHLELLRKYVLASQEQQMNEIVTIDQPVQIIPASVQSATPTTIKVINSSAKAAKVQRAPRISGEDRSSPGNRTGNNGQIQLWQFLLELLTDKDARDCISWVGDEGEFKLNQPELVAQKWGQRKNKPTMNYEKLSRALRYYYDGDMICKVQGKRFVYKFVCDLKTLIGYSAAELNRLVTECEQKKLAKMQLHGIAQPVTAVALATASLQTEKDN
# In short: as §1
# [4] = molecular target: T4, ERG (Homo sapiens, UniProt P11308 1-479); details: protein: recombinant; tags: N-terminal GST; dsDNA, one strand shown
# T4 sequence: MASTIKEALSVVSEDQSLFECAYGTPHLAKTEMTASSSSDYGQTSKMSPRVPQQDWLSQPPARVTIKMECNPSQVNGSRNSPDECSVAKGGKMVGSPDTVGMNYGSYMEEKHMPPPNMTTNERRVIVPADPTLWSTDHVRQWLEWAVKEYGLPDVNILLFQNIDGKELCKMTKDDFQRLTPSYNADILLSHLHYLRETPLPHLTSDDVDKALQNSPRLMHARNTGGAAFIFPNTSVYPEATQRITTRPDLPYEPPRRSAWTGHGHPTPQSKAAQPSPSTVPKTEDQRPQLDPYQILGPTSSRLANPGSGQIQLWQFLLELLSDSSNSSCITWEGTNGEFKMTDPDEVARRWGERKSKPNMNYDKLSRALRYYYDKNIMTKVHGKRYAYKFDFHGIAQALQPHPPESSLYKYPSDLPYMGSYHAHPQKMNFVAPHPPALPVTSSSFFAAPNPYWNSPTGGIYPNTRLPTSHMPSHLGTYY
# In short: as §1
# [5] = molecular target: ELF1 (Homo sapiens, UniProt P32519 1-619); details: protein: recombinant; tags: N-terminal GST; dsDNA, one strand shown
# Sequence of ELF1 (P32519 whole entry): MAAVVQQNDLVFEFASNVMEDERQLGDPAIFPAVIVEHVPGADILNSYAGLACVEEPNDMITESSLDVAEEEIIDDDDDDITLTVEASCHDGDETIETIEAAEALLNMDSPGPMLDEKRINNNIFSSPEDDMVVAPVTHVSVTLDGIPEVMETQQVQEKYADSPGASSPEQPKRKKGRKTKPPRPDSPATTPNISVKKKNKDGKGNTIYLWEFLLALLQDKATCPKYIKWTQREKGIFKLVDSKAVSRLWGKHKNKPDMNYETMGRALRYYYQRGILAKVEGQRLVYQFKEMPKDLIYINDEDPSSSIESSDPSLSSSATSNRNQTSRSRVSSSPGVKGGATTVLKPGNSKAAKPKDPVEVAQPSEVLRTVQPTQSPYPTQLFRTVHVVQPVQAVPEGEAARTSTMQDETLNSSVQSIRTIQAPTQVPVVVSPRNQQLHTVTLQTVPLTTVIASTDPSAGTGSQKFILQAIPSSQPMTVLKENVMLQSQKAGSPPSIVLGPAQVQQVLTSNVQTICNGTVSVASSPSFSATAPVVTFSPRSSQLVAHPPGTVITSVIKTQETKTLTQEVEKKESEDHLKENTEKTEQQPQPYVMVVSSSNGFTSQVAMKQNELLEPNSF
# In short: as §1
# [6] = molecular target: T5, EHF (Homo sapiens, UniProt Q9NZC4 1-300); details: protein: recombinant; tags: N-terminal GST; dsDNA, one strand shown
# T5 sequence: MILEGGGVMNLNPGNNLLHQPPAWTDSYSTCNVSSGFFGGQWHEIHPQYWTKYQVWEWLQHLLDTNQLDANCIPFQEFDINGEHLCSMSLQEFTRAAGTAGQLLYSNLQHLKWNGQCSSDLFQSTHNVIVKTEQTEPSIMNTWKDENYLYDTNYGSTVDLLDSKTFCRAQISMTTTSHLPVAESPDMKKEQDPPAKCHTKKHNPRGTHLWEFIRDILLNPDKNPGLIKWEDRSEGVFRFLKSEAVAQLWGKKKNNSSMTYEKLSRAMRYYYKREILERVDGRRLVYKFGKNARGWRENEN
# In short: as §1
# [7] = molecular target: SPI1 (Homo sapiens, UniProt P17947 1-270); details: protein: recombinant; tags: N-terminal GST; dsDNA, one strand shown
# In short: as §1
# [8] = molecular target: SPIB (Homo sapiens, UniProt Q01892 1-262); details: protein: recombinant; tags: N-terminal GST; dsDNA, one strand shown
# Sequence of SPIB (Q01892 whole entry): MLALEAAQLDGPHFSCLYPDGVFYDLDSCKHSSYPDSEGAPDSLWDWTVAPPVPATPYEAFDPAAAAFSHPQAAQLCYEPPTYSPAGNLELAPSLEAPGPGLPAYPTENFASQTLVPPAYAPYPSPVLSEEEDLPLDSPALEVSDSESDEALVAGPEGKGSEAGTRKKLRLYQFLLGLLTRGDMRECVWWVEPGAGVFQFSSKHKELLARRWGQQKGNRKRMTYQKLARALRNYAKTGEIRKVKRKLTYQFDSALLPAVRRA
# In short: as §1
# [9] = molecular target: T6, ELK3 (Homo sapiens, UniProt P41970 1-407); details: protein: recombinant; tags: N-terminal GST; dsDNA, one strand shown
# T6 sequence: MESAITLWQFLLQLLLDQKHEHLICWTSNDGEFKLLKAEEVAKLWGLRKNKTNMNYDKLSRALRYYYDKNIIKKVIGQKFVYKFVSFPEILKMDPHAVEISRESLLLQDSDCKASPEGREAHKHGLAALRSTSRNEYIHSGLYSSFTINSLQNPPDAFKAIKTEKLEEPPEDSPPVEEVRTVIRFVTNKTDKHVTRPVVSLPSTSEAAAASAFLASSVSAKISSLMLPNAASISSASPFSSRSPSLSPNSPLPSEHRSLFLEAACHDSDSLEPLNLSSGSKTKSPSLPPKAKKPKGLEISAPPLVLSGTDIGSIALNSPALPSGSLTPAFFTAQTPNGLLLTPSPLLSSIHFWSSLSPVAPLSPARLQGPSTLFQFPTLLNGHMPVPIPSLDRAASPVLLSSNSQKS
# In short: as §1
# [10] = molecular target: T7, FEV (Homo sapiens, UniProt Q99581 1-238); details: protein: recombinant; tags: N-terminal GST; dsDNA, one strand shown
# T7 sequence: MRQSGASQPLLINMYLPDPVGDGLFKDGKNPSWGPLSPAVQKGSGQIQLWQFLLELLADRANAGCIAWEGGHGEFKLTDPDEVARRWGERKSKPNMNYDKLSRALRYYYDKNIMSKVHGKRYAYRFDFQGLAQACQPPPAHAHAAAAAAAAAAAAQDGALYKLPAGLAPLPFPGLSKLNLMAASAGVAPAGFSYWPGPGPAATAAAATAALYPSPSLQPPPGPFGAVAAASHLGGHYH
# In short: as §1
# [11] = molecular target: ETV5 (Homo sapiens, UniProt P41161 1-510); details: protein: recombinant; tags: N-terminal GST; dsDNA, one strand shown
# Sequence of ETV5 (P41161 whole entry): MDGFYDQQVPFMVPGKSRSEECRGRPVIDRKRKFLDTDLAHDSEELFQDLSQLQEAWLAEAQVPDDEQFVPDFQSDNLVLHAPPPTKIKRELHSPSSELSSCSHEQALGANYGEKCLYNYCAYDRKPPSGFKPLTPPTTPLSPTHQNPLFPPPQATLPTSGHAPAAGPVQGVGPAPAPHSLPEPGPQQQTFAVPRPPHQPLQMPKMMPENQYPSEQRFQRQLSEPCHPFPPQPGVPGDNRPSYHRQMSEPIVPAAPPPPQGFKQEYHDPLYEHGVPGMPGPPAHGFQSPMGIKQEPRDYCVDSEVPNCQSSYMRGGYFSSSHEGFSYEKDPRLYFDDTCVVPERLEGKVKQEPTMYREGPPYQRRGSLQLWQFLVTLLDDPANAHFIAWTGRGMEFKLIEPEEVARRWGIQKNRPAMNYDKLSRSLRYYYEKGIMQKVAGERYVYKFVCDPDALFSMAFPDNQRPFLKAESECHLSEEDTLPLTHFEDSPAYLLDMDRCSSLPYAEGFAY
# In short: as §1
# [12] = molecular target: HSF1 (Homo sapiens, UniProt Q00613 1-529); details: protein: recombinant; tags: N-terminal GST; chain copies: 3; dsDNA, one strand shown
# Sequence of HSF1 (Q00613 whole entry): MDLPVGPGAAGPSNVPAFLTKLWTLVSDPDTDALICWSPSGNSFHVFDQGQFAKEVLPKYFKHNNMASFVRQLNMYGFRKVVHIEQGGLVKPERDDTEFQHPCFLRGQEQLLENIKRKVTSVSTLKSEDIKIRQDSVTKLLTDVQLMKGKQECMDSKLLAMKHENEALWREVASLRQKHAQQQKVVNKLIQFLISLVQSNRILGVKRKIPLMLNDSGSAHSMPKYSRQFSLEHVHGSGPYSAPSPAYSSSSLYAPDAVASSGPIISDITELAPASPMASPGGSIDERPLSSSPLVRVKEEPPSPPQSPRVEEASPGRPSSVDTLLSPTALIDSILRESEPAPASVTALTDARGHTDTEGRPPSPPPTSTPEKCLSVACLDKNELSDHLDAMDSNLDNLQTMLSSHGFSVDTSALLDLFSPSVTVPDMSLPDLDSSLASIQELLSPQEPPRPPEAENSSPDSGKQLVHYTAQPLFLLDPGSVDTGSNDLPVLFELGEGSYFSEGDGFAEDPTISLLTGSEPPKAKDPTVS
# In short: as §1
# [13] = molecular target: T8, SPIC (Homo sapiens, UniProt Q8N5J4 1-248); details: protein: recombinant; tags: N-terminal GST; dsDNA, one strand shown
# T8 sequence: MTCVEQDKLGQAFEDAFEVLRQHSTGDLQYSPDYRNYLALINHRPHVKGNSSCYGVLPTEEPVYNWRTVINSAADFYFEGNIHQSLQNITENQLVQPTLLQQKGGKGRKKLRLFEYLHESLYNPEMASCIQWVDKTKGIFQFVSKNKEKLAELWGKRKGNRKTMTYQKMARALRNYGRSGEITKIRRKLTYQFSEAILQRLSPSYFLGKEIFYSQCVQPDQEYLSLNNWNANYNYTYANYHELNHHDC
# In short: as §1
# [14] = molecular target: ELF4 (Homo sapiens, UniProt Q99607 1-663); details: protein: recombinant; tags: N-terminal GST; dsDNA, one strand shown
# Sequence of ELF4 (Q99607 whole entry): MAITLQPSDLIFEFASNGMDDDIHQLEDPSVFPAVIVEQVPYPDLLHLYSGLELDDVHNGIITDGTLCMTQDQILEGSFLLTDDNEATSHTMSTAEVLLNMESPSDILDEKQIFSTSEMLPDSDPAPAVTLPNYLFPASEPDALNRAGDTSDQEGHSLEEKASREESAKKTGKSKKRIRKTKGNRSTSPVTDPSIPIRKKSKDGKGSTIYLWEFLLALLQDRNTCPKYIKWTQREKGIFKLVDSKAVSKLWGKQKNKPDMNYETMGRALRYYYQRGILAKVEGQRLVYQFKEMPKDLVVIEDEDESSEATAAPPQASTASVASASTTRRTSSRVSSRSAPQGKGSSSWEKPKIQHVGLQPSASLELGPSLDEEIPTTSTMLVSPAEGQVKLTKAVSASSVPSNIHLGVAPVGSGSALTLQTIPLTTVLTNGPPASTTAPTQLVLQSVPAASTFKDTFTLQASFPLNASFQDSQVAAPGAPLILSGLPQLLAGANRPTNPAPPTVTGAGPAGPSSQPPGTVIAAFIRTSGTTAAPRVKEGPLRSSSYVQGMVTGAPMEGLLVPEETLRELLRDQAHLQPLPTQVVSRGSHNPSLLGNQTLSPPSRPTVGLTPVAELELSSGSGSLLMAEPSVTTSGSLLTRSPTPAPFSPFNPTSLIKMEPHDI
# In short: as §1
# [15] = molecular target: T9, ELK4 (Homo sapiens, UniProt P28324-2 1-405); details: protein: recombinant; tags: N-terminal GST; dsDNA, one strand shown
# T9 sequence: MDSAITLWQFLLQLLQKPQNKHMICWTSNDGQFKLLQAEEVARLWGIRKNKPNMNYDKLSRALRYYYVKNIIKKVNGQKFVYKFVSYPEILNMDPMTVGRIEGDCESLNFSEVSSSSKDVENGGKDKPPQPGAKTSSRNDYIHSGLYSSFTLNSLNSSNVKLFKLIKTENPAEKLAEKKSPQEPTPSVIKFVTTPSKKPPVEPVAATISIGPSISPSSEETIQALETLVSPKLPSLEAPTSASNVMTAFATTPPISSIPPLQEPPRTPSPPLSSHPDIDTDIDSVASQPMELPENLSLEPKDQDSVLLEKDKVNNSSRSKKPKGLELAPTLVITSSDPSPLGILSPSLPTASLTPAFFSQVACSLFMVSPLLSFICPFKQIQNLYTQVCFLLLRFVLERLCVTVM
# In short: as §1
# [16] = molecular target: T10, ETV2 (Homo sapiens, UniProt O00321 1-342); details: protein: recombinant; tags: N-terminal GST; dsDNA, one strand shown
# T10 sequence: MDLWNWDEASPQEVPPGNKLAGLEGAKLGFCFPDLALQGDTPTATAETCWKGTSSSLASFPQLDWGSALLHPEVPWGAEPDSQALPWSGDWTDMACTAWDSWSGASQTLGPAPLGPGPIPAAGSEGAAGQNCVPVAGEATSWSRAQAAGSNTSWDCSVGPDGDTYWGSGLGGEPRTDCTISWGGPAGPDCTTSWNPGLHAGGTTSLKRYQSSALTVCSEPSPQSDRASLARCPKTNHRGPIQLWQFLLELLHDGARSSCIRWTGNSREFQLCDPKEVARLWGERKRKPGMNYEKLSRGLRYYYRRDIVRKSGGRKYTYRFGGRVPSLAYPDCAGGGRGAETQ
# In short: as §1
# [17] = molecular target: T11, ELF3 (Homo sapiens, UniProt P78545 1-371); details: protein: recombinant; tags: N-terminal GST; dsDNA, one strand shown
# T11 sequence: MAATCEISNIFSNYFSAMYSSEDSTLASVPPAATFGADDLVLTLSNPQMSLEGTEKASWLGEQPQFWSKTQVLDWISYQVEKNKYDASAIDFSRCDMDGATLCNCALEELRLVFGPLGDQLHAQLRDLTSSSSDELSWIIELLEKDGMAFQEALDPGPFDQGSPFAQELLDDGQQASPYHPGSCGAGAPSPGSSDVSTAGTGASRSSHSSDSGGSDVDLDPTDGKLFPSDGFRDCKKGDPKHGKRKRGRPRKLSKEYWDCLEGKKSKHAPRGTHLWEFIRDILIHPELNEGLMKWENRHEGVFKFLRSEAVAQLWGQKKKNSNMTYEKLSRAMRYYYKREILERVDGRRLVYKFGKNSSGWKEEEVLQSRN
# In short: as §1
# [18] = molecular target: CRX (Homo sapiens, UniProt O43186 1-299); details: protein: recombinant; tags: N-terminal GST; dsDNA, one strand shown
# Sequence of CRX (O43186 whole entry): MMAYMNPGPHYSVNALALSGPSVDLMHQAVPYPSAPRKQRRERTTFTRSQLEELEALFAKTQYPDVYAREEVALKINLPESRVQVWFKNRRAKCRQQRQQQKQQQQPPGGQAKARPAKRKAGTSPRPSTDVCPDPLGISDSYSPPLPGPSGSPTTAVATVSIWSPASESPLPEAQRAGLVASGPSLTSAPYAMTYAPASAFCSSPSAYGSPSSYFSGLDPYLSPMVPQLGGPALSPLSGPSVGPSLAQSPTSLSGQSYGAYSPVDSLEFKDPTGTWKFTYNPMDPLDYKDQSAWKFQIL
# In short: as §1
# [19] = molecular target: ETV1 (Homo sapiens, UniProt P50549 1-477); details: protein: recombinant; tags: N-terminal GST; dsDNA, one strand shown
# Sequence of ETV1 (P50549 whole entry): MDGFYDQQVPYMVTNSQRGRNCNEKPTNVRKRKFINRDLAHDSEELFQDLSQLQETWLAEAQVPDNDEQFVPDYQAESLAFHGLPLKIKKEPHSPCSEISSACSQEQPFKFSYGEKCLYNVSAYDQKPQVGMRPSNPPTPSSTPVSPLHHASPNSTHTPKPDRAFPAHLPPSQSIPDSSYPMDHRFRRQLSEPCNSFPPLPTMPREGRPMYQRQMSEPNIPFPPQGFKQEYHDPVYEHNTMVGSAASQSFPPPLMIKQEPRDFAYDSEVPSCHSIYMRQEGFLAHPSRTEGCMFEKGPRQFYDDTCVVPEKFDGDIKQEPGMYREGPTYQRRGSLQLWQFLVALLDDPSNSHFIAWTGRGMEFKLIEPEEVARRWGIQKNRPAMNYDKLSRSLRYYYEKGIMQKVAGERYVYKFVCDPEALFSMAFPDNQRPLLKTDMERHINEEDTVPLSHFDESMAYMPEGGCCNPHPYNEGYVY
# In short: as §1
sequence,measurement,setting,value
ATCCAT,binding signal,[1],"1.22 fold enrichment (6-mer frequency, TF over GST control)"
same,binding signal,[2],"1.17 fold enrichment (6-mer frequency, TF over GST control)"
same,binding signal,[3],"1.16 fold enrichment (6-mer frequency, TF over GST control)"
same,binding signal,[4],"1.11 fold enrichment (6-mer frequency, TF over GST control)"
same,binding signal,[5],"1.14 fold enrichment (6-mer frequency, TF over GST control)"
same,binding signal,[6],"1.14 fold enrichment (6-mer frequency, TF over GST control)"
same,binding signal,[7],"1.07 fold enrichment (6-mer frequency, TF over GST control)"
same,binding signal,[8],"1.18 fold enrichment (6-mer frequency, TF over GST control)"
same,binding signal,[9],"1.2 fold enrichment (6-mer frequency, TF over GST control)"
same,binding signal,[10],"1.24 fold enrichment (6-mer frequency, TF over GST control)"
same,binding signal,[11],"1.17 fold enrichment (6-mer frequency, TF over GST control)"
same,binding signal,[12],"1.23 fold enrichment (6-mer frequency, TF over GST control)"
same,binding signal,[13],"1.16 fold enrichment (6-mer frequency, TF over GST control)"
same,binding signal,[14],"1.13 fold enrichment (6-mer frequency, TF over GST control)"
same,binding signal,[15],"1.14 fold enrichment (6-mer frequency, TF over GST control)"
same,binding signal,[16],"1.19 fold enrichment (6-mer frequency, TF over GST control)"
same,binding signal,[17],"1.32 fold enrichment (6-mer frequency, TF over GST control)"
same,binding signal,[18],"1.55 fold enrichment (6-mer frequency, TF over GST control)"
same,binding signal,[19],"1.14 fold enrichment (6-mer frequency, TF over GST control)"
